# Key:
# Assay in all cases: DAPPL (digital affinity profiling via proximity ligation, sequencing); 10 mM Tris-HCl pH 7.5, 50 mM NaCl, 1 mM DTT, 4% glycerol, room temperature, 30 min; GST-TFs on glutathione beads, 16-mer random dsDNA library, 0.1% formaldehyde crosslink after washing; high values mean tight binding
# FLI1 = molecular target: T1, FLI1 (Homo sapiens, UniProt Q01543 1-452); details: protein: recombinant; tags: N-terminal GST; dsDNA, one strand shown
# T1 sequence: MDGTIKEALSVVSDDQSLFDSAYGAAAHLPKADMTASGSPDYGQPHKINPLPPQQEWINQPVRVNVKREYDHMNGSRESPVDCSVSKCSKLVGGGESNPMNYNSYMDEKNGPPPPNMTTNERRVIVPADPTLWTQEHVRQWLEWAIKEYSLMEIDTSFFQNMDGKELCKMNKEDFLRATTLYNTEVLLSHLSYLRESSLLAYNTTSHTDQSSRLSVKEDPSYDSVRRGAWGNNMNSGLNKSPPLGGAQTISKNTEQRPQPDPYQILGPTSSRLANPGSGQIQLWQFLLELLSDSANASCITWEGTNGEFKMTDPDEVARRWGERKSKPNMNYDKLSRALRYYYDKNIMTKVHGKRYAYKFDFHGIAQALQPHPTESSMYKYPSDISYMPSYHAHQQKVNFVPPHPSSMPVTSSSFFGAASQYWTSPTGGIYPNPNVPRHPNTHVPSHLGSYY
# How it was run: (§1)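 Pools of DNA-barcoded human transcription factors, expressed in yeast as GST fusions on glutathione beads and combined with a tag-only sample, were incubated with 200 nmole of a 16-mer random double-stranded DNA library. Incubation took 30 min at room temperature in Tris/NaCl/DTT/glycerol buffer and was followed by washing, 0.1% formaldehyde crosslinking, proximity ligation (BsaI/T4 ligase, 1 h, 37 °C), PCR amplification and sequencing on an Illumina NextSeq500. Binding signal is the ratio of a hexamer's read frequency for a factor to its frequency for the tag-only sample.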
# ELK1 = molecular target: T2, ELK1 (Homo sapiens, UniProt P19419 1-428); details: protein: recombinant; tags: N-terminal GST; dsDNA, one strand shown
# T2 sequence: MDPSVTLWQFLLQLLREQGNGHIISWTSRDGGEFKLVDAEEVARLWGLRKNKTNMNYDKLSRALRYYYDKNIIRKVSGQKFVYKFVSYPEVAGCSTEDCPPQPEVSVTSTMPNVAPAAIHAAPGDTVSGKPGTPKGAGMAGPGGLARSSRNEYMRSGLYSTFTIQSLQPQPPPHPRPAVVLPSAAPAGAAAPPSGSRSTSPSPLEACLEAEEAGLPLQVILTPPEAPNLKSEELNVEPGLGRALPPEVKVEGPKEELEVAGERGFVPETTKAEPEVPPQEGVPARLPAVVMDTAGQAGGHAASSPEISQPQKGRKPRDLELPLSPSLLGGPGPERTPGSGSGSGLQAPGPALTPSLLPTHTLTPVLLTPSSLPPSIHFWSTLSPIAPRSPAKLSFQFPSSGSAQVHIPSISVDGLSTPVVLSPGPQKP
# How it was run: as §1
# GABPA = molecular target: T3, GABPA (Homo sapiens, UniProt Q06546 1-454); details: protein: recombinant; tags: N-terminal GST; dsDNA, one strand shown
# T3 sequence: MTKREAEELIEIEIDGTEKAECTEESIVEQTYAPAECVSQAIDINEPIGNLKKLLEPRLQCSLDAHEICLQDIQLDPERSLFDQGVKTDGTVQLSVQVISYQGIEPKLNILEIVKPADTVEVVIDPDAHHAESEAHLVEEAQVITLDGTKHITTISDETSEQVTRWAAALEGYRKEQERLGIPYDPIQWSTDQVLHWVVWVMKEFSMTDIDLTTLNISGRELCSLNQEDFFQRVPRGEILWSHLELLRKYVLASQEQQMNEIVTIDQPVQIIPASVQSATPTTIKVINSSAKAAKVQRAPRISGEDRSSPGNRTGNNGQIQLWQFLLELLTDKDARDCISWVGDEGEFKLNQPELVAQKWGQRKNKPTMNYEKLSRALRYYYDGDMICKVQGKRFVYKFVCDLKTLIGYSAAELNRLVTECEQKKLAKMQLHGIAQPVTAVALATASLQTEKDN
# How it was run: as §1
# ERG = molecular target: T4, ERG (Homo sapiens, UniProt P11308 1-479); details: protein: recombinant; tags: N-terminal GST; dsDNA, one strand shown
# T4 sequence: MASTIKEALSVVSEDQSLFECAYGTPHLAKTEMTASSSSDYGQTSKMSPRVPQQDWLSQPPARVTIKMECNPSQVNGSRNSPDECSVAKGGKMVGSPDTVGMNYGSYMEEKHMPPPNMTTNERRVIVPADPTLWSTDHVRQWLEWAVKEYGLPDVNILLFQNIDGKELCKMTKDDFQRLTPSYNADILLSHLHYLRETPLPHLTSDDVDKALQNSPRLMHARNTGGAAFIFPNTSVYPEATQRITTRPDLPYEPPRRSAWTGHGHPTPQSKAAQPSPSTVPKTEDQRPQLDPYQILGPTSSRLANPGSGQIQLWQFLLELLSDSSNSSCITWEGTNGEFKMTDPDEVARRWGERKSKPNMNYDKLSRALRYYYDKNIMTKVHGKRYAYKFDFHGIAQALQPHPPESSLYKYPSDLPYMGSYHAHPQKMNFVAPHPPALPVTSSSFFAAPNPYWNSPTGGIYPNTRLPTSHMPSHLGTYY
# How it was run: as §1
# ELF1 = ELF1 (Homo sapiens, UniProt P32519 1-619); details: protein: recombinant; tags: N-terminal GST; dsDNA, one strand shown
# How it was run: as §1
# EHF = molecular target: T5, EHF (Homo sapiens, UniProt Q9NZC4 1-300); details: protein: recombinant; tags: N-terminal GST; dsDNA, one strand shown
# T5 sequence: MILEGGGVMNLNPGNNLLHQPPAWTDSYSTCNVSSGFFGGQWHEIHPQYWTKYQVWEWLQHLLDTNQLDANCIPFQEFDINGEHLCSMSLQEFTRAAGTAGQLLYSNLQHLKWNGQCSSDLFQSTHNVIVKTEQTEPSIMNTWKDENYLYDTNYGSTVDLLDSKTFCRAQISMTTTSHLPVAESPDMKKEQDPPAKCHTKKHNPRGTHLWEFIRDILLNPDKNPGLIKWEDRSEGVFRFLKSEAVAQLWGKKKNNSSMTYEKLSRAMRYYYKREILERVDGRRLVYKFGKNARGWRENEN
# How it was run: as §1
# SPI1 = SPI1 (Homo sapiens, UniProt P17947 1-270); details: protein: recombinant; tags: N-terminal GST; dsDNA, one strand shown
# How it was run: as §1
# SPIB = SPIB (Homo sapiens, UniProt Q01892 1-262); details: protein: recombinant; tags: N-terminal GST; dsDNA, one strand shown
# How it was run: as §1
# ELK3 = molecular target: T6, ELK3 (Homo sapiens, UniProt P41970 1-407); details: protein: recombinant; tags: N-terminal GST; dsDNA, one strand shown
# T6 sequence: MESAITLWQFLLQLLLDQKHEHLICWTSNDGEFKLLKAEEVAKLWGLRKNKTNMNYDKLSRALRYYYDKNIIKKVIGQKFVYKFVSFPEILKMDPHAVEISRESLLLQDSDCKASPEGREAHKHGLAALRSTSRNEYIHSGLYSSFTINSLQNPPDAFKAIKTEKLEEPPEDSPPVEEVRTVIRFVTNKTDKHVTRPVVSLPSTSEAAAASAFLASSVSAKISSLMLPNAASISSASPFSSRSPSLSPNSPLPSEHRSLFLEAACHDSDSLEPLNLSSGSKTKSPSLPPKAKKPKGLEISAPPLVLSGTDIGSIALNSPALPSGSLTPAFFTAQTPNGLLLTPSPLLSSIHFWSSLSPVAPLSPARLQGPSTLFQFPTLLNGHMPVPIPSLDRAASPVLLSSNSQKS
# How it was run: as §1
# FEV = molecular target: T7, FEV (Homo sapiens, UniProt Q99581 1-238); details: protein: recombinant; tags: N-terminal GST; dsDNA, one strand shown
# T7 sequence: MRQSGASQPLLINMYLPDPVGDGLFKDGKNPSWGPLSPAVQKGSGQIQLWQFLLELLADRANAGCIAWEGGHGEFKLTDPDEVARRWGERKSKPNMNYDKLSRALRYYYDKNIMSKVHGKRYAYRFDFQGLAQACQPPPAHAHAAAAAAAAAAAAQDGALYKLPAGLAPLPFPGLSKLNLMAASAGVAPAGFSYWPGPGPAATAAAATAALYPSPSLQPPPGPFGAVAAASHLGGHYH
# How it was run: as §1
# ETV5 = ETV5 (Homo sapiens, UniProt P41161 1-510); details: protein: recombinant; tags: N-terminal GST; dsDNA, one strand shown
# How it was run: as §1
# HSF1 = HSF1 (Homo sapiens, UniProt Q00613 1-529); details: protein: recombinant; tags: N-terminal GST; chain copies: 3; dsDNA, one strand shown
# How it was run: as §1
# SPIC = molecular target: T8, SPIC (Homo sapiens, UniProt Q8N5J4 1-248); details: protein: recombinant; tags: N-terminal GST; dsDNA, one strand shown
# T8 sequence: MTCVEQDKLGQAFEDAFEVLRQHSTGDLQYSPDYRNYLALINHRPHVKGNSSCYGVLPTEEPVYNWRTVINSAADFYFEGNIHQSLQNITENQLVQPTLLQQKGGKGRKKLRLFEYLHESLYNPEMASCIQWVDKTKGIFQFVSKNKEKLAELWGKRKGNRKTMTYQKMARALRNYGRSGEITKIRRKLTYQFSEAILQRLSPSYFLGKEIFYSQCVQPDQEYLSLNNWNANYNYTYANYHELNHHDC
# How it was run: as §1
# ELF4 = ELF4 (Homo sapiens, UniProt Q99607 1-663); details: protein: recombinant; tags: N-terminal GST; dsDNA, one strand shown
# How it was run: as §1
# ELK4 = molecular target: T9, ELK4 (Homo sapiens, UniProt P28324-2 1-405); details: protein: recombinant; tags: N-terminal GST; dsDNA, one strand shown
# T9 sequence: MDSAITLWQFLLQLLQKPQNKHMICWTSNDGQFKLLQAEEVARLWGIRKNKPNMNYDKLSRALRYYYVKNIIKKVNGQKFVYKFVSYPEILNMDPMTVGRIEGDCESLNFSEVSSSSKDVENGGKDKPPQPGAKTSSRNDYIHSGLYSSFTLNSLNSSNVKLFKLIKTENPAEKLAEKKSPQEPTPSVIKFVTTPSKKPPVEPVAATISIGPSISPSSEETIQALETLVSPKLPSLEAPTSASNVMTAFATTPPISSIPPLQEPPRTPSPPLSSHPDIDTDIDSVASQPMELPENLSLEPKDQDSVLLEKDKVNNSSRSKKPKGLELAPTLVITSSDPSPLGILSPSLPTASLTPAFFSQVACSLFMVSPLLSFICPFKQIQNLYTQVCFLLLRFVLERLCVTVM
# How it was run: as §1
# ETV2 = molecular target: T10, ETV2 (Homo sapiens, UniProt O00321 1-342); details: protein: recombinant; tags: N-terminal GST; dsDNA, one strand shown
# T10 sequence: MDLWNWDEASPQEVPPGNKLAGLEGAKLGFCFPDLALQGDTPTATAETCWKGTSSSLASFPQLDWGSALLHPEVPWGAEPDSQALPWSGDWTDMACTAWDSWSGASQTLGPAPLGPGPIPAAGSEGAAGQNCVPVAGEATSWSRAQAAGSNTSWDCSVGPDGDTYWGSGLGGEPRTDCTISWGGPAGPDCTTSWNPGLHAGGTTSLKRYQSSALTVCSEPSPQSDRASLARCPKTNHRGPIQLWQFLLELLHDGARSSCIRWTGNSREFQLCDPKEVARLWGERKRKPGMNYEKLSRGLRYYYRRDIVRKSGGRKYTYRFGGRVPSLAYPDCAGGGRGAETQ
# How it was run: as §1
# ELF3 = molecular target: T11, ELF3 (Homo sapiens, UniProt P78545 1-371); details: protein: recombinant; tags: N-terminal GST; dsDNA, one strand shown
# T11 sequence: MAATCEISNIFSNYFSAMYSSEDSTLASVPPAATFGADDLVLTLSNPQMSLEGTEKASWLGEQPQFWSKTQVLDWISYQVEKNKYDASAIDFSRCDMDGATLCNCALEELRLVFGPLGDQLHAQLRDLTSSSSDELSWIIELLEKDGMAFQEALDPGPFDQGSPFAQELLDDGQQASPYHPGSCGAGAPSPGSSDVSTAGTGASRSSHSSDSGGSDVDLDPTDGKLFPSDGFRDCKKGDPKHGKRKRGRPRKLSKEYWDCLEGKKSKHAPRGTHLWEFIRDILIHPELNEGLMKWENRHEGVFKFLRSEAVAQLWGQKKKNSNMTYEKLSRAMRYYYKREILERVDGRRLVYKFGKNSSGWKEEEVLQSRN
# How it was run: as §1
# CRX = CRX (Homo sapiens, UniProt O43186 1-299); details: protein: recombinant; tags: N-terminal GST; dsDNA, one strand shown
# How it was run: as §1
# ETV1 = ETV1 (Homo sapiens, UniProt P50549 1-477); details: protein: recombinant; tags: N-terminal GST; dsDNA, one strand shown
# How it was run: as §1
# HSF1, sequence (Q00613 whole entry): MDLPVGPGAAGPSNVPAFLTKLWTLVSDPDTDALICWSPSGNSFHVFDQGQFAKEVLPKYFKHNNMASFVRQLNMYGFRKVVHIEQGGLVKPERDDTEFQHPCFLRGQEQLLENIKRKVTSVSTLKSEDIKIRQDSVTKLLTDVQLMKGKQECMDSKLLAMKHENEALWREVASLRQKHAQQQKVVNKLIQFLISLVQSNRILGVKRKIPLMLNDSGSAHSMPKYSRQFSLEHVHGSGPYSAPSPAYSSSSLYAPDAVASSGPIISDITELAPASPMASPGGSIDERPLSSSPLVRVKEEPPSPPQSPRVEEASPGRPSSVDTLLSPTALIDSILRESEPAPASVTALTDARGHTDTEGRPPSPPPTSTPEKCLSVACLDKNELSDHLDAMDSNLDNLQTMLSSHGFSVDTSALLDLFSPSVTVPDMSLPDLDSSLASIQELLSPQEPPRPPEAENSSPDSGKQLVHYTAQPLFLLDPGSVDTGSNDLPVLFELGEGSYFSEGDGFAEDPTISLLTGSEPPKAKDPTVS
# ELF4, sequence (Q99607 whole entry): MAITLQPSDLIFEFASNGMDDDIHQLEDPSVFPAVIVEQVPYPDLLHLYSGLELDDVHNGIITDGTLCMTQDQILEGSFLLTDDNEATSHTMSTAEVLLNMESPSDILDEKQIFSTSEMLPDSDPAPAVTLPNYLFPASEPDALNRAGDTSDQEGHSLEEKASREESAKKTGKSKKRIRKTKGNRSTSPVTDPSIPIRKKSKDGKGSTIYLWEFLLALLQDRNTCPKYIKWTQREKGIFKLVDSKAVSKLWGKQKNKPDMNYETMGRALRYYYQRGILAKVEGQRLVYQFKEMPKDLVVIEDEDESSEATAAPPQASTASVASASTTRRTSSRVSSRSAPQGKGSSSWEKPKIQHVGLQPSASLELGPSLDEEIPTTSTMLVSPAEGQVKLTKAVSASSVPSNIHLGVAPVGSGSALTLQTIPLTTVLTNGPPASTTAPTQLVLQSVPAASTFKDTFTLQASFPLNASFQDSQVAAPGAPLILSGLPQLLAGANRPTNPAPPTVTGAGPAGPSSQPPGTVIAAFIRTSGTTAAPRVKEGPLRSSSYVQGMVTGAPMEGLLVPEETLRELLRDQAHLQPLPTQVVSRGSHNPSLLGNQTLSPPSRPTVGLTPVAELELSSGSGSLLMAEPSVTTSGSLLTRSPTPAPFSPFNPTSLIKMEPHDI
# ELF1, sequence (P32519 whole entry): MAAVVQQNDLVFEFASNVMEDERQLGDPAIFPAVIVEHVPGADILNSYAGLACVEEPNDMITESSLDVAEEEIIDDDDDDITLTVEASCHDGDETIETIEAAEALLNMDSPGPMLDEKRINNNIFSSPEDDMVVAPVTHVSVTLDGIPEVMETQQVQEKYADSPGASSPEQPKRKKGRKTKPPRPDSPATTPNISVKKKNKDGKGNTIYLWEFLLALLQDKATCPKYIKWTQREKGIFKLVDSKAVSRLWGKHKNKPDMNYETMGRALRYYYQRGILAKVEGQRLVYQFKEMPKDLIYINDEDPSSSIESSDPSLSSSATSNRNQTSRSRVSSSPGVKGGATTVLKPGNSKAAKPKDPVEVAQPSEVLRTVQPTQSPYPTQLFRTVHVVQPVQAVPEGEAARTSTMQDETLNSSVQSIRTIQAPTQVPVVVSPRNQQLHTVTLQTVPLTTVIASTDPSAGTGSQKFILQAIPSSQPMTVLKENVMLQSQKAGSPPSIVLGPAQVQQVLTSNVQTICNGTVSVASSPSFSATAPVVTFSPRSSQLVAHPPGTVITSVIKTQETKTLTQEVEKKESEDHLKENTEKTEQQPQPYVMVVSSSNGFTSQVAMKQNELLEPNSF
# SPIB, sequence (Q01892 whole entry): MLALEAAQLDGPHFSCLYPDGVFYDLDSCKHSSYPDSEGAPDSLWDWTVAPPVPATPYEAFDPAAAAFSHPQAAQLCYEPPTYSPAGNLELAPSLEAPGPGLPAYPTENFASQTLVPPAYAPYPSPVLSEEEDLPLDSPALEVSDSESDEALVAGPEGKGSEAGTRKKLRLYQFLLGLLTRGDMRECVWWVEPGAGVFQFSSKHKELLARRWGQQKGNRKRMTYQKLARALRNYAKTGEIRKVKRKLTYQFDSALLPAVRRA
# ETV5, sequence (P41161 whole entry): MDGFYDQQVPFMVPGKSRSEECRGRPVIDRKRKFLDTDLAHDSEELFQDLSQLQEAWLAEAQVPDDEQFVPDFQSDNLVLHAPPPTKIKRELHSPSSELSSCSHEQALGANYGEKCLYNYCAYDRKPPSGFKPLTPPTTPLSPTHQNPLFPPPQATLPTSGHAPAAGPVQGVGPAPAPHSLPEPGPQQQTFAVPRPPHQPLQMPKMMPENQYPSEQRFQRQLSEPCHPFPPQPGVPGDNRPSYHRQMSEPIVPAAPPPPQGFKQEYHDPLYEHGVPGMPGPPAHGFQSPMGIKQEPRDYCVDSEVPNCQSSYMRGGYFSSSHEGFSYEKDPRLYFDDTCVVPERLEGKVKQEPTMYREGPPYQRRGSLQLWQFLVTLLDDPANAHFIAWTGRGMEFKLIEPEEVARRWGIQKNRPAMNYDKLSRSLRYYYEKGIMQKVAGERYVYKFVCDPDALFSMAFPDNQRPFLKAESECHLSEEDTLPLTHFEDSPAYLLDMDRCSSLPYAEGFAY
# ETV1, sequence (P50549 whole entry): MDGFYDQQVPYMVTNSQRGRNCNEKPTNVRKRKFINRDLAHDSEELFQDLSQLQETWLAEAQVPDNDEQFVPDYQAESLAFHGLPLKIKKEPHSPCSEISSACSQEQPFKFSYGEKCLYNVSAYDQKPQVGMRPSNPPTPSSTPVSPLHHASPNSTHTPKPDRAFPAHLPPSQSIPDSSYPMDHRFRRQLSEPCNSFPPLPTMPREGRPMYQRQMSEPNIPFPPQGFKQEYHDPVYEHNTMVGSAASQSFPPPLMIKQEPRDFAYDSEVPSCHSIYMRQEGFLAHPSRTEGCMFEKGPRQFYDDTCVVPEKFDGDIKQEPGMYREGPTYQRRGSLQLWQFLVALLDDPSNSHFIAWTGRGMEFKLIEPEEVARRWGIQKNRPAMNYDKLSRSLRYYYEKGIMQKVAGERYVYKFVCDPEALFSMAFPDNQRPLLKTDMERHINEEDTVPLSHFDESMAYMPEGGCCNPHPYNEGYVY
# CRX, sequence (O43186 whole entry): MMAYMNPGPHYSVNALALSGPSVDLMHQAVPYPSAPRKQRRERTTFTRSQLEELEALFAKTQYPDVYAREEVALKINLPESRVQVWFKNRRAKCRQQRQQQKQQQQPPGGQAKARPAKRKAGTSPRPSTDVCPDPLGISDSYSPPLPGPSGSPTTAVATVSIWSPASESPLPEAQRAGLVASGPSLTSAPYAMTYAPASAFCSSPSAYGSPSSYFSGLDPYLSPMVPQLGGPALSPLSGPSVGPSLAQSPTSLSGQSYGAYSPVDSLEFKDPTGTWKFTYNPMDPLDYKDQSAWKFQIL
sequence,measurement,setting,value
TAGTAC,binding signal,FLI1,"1.11 fold enrichment (6-mer frequency, TF over GST control)"
same,binding signal,ELK1,"1.13 fold enrichment (6-mer frequency, TF over GST control)"
same,binding signal,GABPA,"1.22 fold enrichment (6-mer frequency, TF over GST control)"
same,binding signal,ERG,"1.24 fold enrichment (6-mer frequency, TF over GST control)"
same,binding signal,ELF1,"1.16 fold enrichment (6-mer frequency, TF over GST control)"
same,binding signal,EHF,"1.08 fold enrichment (6-mer frequency, TF over GST control)"
same,binding signal,SPI1,"1.07 fold enrichment (6-mer frequency, TF over GST control)"
same,binding signal,SPIB,"1.06 fold enrichment (6-mer frequency, TF over GST control)"
same,binding signal,ELK3,"1.12 fold enrichment (6-mer frequency, TF over GST control)"
same,binding signal,FEV,"1.16 fold enrichment (6-mer frequency, TF over GST control)"
same,binding signal,ETV5,"1.14 fold enrichment (6-mer frequency, TF over GST control)"
same,binding signal,HSF1,"1.25 fold enrichment (6-mer frequency, TF over GST control)"
same,binding signal,SPIC,"1.27 fold enrichment (6-mer frequency, TF over GST control)"
same,binding signal,ELF4,"1.15 fold enrichment (6-mer frequency, TF over GST control)"
same,binding signal,ELK4,"1.16 fold enrichment (6-mer frequency, TF over GST control)"
same,binding signal,ETV2,"1.06 fold enrichment (6-mer frequency, TF over GST control)"
same,binding signal,ELF3,"1.14 fold enrichment (6-mer frequency, TF over GST control)"
same,binding signal,CRX,"1.29 fold enrichment (6-mer frequency, TF over GST control)"
same,binding signal,ETV1,"1.14 fold enrichment (6-mer frequency, TF over GST control)"

# Reference: article PMC7862700, “An all-to-all approach to the identification of sequence-specific readers for epigenetic DNA modifications on cytosine”
